PubChem BioAssay AID463173 (ICCB-Longwood Screening Facility, Harvard Medical School, 2010)
The whole screen tested about 52,000 compounds, of which about 4,300 (8.3%) were called active. The sample holds actives, similar compounds and a random draw of the others, so the mix is not that of the screen. Values without a mark were called inactive. Cut-off read from the data, not from the text of the source: active = survival mostly below about 52% (no sharp cut-off); inactive = mostly above about 56%.

These compounds were tested on DeltatarO mutant (assay: S. aureus survival, RN4220 and DeltatarO strains – OD600, teichoic acid synthesis inhibitors, primary screen (AID 463173)). Conditions: S. aureus RN4220 wild type/DeltatarO growth, OD600, 18 h, active compounds read low, screened at 18.75 µg/mL (by protocol).
`O=C(NCC(c1cccnc1)N1CCc2ccccc21)C(=O)Nc1ccccc1F` (stereo unspecified) showed a survival of 101%.
`COC(=O)c1ccccc1NC(=O)Cc1noc2ccc(C)cc12` was tested, and the survival was 39% (active).
For `CCc1ccccc1NC(=O)c1cc(-c2ccc(Cl)s2)nc2ccccc12`, the survival was 71%.
Work on `CCC(=O)Nc1ccc2nc(C3CC3)n(Cc3ccc(Cl)cc3)c(=O)c2c1` yielded a survival of 111%.
With `N#Cc1c(N)sc2c1CCCC2` the survival was 103%.
`O=C(Cn1ncc2c3ccccc3n(Cc3ccccc3F)c2c1=O)N1CCCCC1` gave a survival of 120%.
Work on `CC(=O)c1ccc(NC(=O)c2ccc(NC(=O)CCS(=O)(=O)c3cccs3)cc2)cc1` yielded a survival of 69%.
Work on `COC(=O)c1c(SC)nc2ccccc2c1OCc1ccc(Cl)cc1` yielded a survival of 92%.
With `CCc1ccc(-n2nc(C)c3c(C(=O)Nc4cccc(C(F)(F)F)c4)cc(C)nc32)cc1` the survival was 20% (active).
In the case of `Cc1ccc2nc(NC(=O)CSc3nccn3Cc3ccc(F)cc3)sc2c1`, the survival is reported as 99%.
With `Nc1nc(CC(=O)NN=C2CCCCCC2)cs1` the survival was 65%.
`COc1cccc(-c2noc(COc3ccccc3Cl)n2)c1` was tested, and the survival was 81%.
`COc1ccc(OC)c(NC(=O)c2c(NCc3cccs3)sc3c2CCCCC3)c1` was tested, and the survival was 67%.
In the case of `CC(=O)c1ccc(NC(=O)C2CCCN(S(=O)(=O)c3cn(C)cn3)C2)cc1` (stereo unspecified), the survival is reported as 94%.
`Fc1ccc2c(c1)NC(c1ccncc1)=NC(c1cccs1)=N2` was tested, and the survival was 30% (active).
`CCC(CO)NC(=O)C(=O)Nc1c2c(nn1-c1ccc(F)cc1)CSC2` (stereo unspecified) gave a survival of 80%.
In the case of `CCN1CCN(C(=O)c2cnn(-c3cccc(C)c3)c2C2CCN(C(=O)OC(C)(C)C)CC2)CC1`, the survival is reported as 89%.
With `COc1ccc(-n2nc(C(=O)NCCc3ccc(OC)c(OC)c3)c3c4ccccc4n(C)c3c2=O)cc1` the survival was 89%.
Compound `CCc1ccc(NC(=O)CC2C(=O)N(c3ccc(C)cc3)C(=O)N2CCc2ccncc2)cc1` (stereo unspecified) has a survival of 81%.
In the case of `Cc1cc(C)c2c(=O)c3c(oc2c1)C(=O)N(Cc1ccco1)C3c1ccccc1F` (stereo unspecified), the survival is reported as 106%.
With `COc1ccc(NC(=O)Cn2cnc3sc(C)c(S(=O)(=O)N4CCN(c5ccccc5OC)CC4)c3c2=O)cc1OC` the survival was 67%.
With `CCc1ccc(Cn2c(CNS(=O)(=O)c3ccc([N+](=O)[O-])cc3)nc3cccnc32)cc1` the survival was 8% (active).
In the case of `COC(=O)c1cc2sccc2n1Cc1ccccc1`, the survival is reported as 35% (active).
For `COc1ccc2c(c1)c1c(c(=O)n(Cc3ccccc3)c(=O)n1CC(=O)NCc1ccccc1)n2C`, the survival was 91%.
With `CCOc1ccc(NC(=O)CC2C(=O)N(c3ccc(Cl)cc3)C(=O)N2Cc2cccs2)cc1` (stereo unspecified) the survival was 81%.
For `CCc1ccc(C(=O)c2cn(CC(=O)Nc3ccc(C)c(C)c3)c3ccccc3c2=O)cc1`, the survival was 108%.
In the case of `Cc1cc(N2CCCCC2)nc2ccc(NC(=O)/C=C/c3ccccc3Cl)cc12`, the survival is reported as 44% (active).
Compound `CCc1ccc(C(=O)c2cn(Cc3ccccc3)c3cc(OC)c(OC)cc3c2=O)cc1` has a survival of 58%.
With `CCOc1ccc(CNC(=O)C2CCCN(c3nn4cc(-c5ccc(OC)cc5)nc4s3)C2)cc1` (stereo unspecified) the survival was 99%.
`CCCC(=O)Nc1nnc(S(=O)(=O)N(C)c2ccccc2)s1` gave a survival of 108%.
In the case of `Cc1cccc(-n2c(=O)c3c4c(sc3n3cnnc23)CCCC4)c1`, the survival is reported as 72%.
In the case of `CC(=O)Nc1nonc1-c1nnc(SCc2ccc(C)cc2)n1C`, the survival is reported as 48%.
For `CCCN1C(=O)C2(c3ccccc31)c1c(oc3cc(C)c(C)cc3c1=O)C(=O)N2CCCOC` (stereo unspecified), the survival was 55% (active).
With `COc1cc(C(=O)NCC(c2ccco2)S(=O)(=O)c2cccs2)cc(OC)c1OC` (stereo unspecified) the survival was 91%.
`CCc1ccccc1N1CC(c2nc3ccccc3n2CCC2CCCCC2)CC1=O` (stereo unspecified) was tested, and the survival was 10% (active).
In the case of `CN(C)c1ccc(CNS(=O)(=O)c2csc(C(N)=O)c2)cc1`, the survival is reported as 60%.
`CC1(C)C(=O)N(CC(=O)Nc2cccc(F)c2)c2ccc(S(=O)(=O)N3CCCCC3)cc21` was tested, and the survival was 81%.
Compound `CSc1ncc(C(=O)N2CCN(c3ccc(Cl)cc3)CC2)c(C)n1` has a survival of 106%.
For `COc1ccc(NC(=O)Cc2noc3ccc(C)cc23)cc1Cl`, the survival was 56% (active).
`CN(C(=O)c1cc2c(Cl)nc3ccccc3c2s1)c1cccc(C(F)(F)F)c1` was tested, and the survival was 72%.
With `Fc1ccc(Nc2nc(Nc3ccc(F)cc3)nc(N3CCOCC3)n2)cc1` the survival was 87%.
In the case of `O=[N+]([O-])c1cc(-c2nc(-c3ccccc3)no2)ccc1NCc1cccnc1`, the survival is reported as 47% (active).
`O=C(Cn1c(C(=O)NCc2ccco2)cc2sccc21)c1ccccc1` gave a survival of 92%.
With `CCN(C(=O)Cn1nnc2sc(-c3ccccc3)cc2c1=O)c1cccc(C)c1` the survival was 50% (active).
`O=C(c1ccc2c(c1)N(Cc1cccc(Cl)c1)C(=O)c1ccccc1S2(=O)=O)N1CCc2ccccc21` was tested, and the survival was 0% (active).
`COc1cccc(-c2cc(C(=O)Nc3cccnc3Cl)no2)c1` was tested, and the survival was 61%.
In the case of `Cc1cccc(NCc2nc3ccccc3n2CCOc2ccccc2C)c1`, the survival is reported as 3% (active).
`CCCCN(CC)CCNC(=O)Cn1cc2c(n1)-c1c(oc(C(=O)N3CCCC3)c1C)CC2` was tested, and the survival was 85%.
`Cc1ccc(CNC(=O)CN2CCCN(Cc3ccc(F)cc3)S2(=O)=O)cc1` was tested, and the survival was 67%.
With `Cc1cc(C)cc(OCC(=O)Nc2ccc(-c3nc4ccccc4s3)cc2)c1` the survival was 68%.
For `Cc1ccccc1C(=O)Nc1ccc(OCc2cc(=O)n3ccccc3n2)cc1`, the survival was 54%.
With `CC(=O)c1ccc(NC(=O)C2CCCN(S(=O)(=O)c3ccc4c(c3)CCCN4C(C)=O)C2)cc1` (stereo unspecified) the survival was 93%.
`O=C(c1ccccc1)N1CCN(Cc2ccccc2)CC1` was tested, and the survival was 72%.
Compound `COc1ccc(OC(=O)c2nc(SCc3ccc(C)cc3)ncc2Cl)cc1` has a survival of 57%.
Compound `O=c1c2oc3ccccc3c2n(Cc2cccc(C(F)(F)F)c2)c(=O)n1Cc1ccc2c(c1)OCO2` has a survival of 108%.
Compound `COc1ccc(OC)c(NC(=O)c2cc(C3CC3)nc3c2c(C)nn3-c2ccc(C)cc2)c1` has a survival of 64%.
`COc1ccc(NC(=O)c2sc3nc4c(cc3c2N)CCCCCC4)c(OC)c1` was tested, and the survival was 62%.
In the case of `CC1CCCN(c2nc3nonc3nc2Nc2cccc(Cl)c2)C1` (stereo unspecified), the survival is reported as 0% (active).
In the case of `CCCN1C(=O)C(O)(CC(=O)c2ccc(OC)c(OC)c2)c2ccccc21` (stereo unspecified), the survival is reported as 146%.
`CCOc1ccc(-c2nc(CSCC(=O)NCc3ccc(Cl)cc3)c(C)o2)cc1` was tested, and the survival was 95%.
`CC(=O)Nc1ccc(S(=O)(=O)N2CCN(c3ccc(C)c(C)c3)CC2)cc1` showed a survival of 94%.
For `COc1ccc(S(=O)(=O)NCCc2sc(C)nc2C)cc1F`, the survival was 88%.
With `CCc1ccc(NCc2cc3ccc(OC)cc3n(CC(=O)Nc3ccc(F)cc3F)c2=O)cc1` the survival was 79%.
Work on `Cc1ccc(NC(=O)C2CC(=O)N(c3ccc(OC(C)C)cc3)C2)cc1` (stereo unspecified) yielded a survival of 82%.
Compound `O=C(/C=C/c1ccccc1)N1CCCC1=O` has a survival of 94%.
`Cc1nn2c(C)c(C(=O)NCC(C)c3ccccc3)cnc2c1-c1ccccc1` (stereo unspecified) was tested, and the survival was 101%.
`COc1cccc(CN(Cc2ccco2)c2cnc(S(C)(=O)=O)nc2C(=O)Nc2cccc(Cl)c2C)c1` was tested, and the survival was 47% (active).
`COc1cc(-c2nc3cc(Cl)ccc3o2)cc(OC)c1OC` showed a survival of 87%.
With `Cc1ccc(C)c(C(=O)N2CCC(c3nc4c(nnn4Cc4ccccc4)c(=O)[nH]3)CC2)c1` the survival was 39% (active).
Work on `CCOc1ccc(-c2cn3c(n2)sc2cc(C(=O)NCCC4=CCCCC4)ccc23)cc1` yielded a survival of 87%.
For `CCC(=O)Nc1nnc(S(=O)(=O)N(C)Cc2ccccc2)s1`, the survival was 87%.
`CCOc1ccc(CNC(=O)CCC(=O)N2CC(C)Sc3ccccc32)cc1` (stereo unspecified) showed a survival of 56%.
In the case of `CCN(C(=O)CSc1nc(-c2ccc(C(C)C)cc2)no1)c1cccc(C)c1`, the survival is reported as 84%.
`COc1ccccc1C(=O)N(Cc1ccco1)Cc1ccccc1F` was tested, and the survival was 60%.
With `CN(C)c1ccc(NC(=O)CN2C(=O)c3ccccc3Sc3ccc(C(=O)N4CCCC4)cc32)cc1` the survival was -2% (active).
In the case of `COc1cccc(NC(c2nnc(-c3ccccc3)o2)c2ccc(F)cc2Cl)c1` (stereo unspecified), the survival is reported as 54%.
`COc1ccccc1-c1cc(C(=O)N2CCN(c3ccccc3)CC2)no1` was tested, and the survival was -15% (active).
In the case of `CCCCN(C)CC(O)Cn1cc(/C=C/C(=O)c2ccc(C)cc2)c2ccccc21` (stereo unspecified), the survival is reported as 6% (active).
`CCOc1ccccc1C1CC(=O)Nc2c1c(=O)n(C)c1ncnn21` (stereo unspecified) was tested, and the survival was 164%.
For `COc1ccc(-n2nc(C(=O)N3CCC(C)CC3)c3c4ccccc4n(C)c3c2=O)cc1Cl`, the survival was 87%.
With `COc1ccc2[nH]c3c(c2c1)CCN(C(=O)c1cccc(Cl)c1)C3c1ccc(F)cc1` (stereo unspecified) the survival was 77%.
Work on `CCCOc1ccccc1-c1nc(SCC(=O)c2ccccc2)n[nH]1` yielded a survival of 109%.
Work on `COCCCNC(=O)c1c(NC(=O)c2nc(S(C)(=O)=O)ncc2Cl)sc2c1CCCC2` yielded a survival of 53%.
In the case of `CCCCOC(=O)c1ccc(NC(=O)c2cc3c(=O)n4cccc(C)c4nc3s2)cc1`, the survival is reported as 66%.
Work on `Cc1ccc(N2CNC(=O)c3c(C)cc(C)nc32)cc1` yielded a survival of 74%.
`CCOC(=O)c1ccc(-c2ccc(/C=C(\C#N)c3nc4ccc(C)cc4[nH]3)o2)cc1` was tested, and the survival was 32% (active).
Work on `COc1ccccc1CNC(=O)CSc1nc(-c2ccc(OC)c(OC)c2)cc(C(F)(F)F)n1` yielded a survival of 55%.
In the case of `CCCCOc1ccc(Cn2c(=O)oc3ccc(C)cc32)cc1`, the survival is reported as 40% (active).
In the case of `Cc1cccc(NC(=O)CSc2nc3ccccc3nc2N2CCC(C)CC2)c1`, the survival is reported as 8% (active).
Work on `O=S(=O)(c1ccc(Br)cc1)N1CCOCC1` yielded a survival of 94%.
In the case of `CC(=O)Nc1nonc1-c1nnc(SCC(=O)Nc2ccccc2Cl)n1C`, the survival is reported as 50%.
